Screening results as filed in PubChem.
Only some compounds are listed: those with a hit (about 3.1% of all), similar ones and a draw of the others.
HIF act: HIF pathway transcriptional activation | activation, % at 7.5 µM (by protocol) | 300,000 compounds, 0.32% hits | U2OS HRE-luciferase reporter, luminescence; normalized: DMSO 0%, desferrioxamine 100%;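 active = mean activation of at least 10% of the iron chelator positive control signal, with at least half of replicates also reaching 10%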
ARNT TACC3 PPI: ARNT/TACC3 interaction disruption; Q9Y6A5; AlphaScreen His-ARNT PAS-B/GST-TACC3 binding, luminescence; TACC3 fragment carries E629A point mutation; inhibition, % at 9.99 µM; 390,000 compounds, 0.66% hits;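 active = mean inhibition of replicates at least 50% and at least half of replicates each reaching 50%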
HSF1 activator: increases HSF-1 driven luciferase reporter signal; AID 504408; NIH3T3-HGL HSF-1 luciferase reporter, MG132, 8 h; 100% = twice DMSO control signal; activation, % at 9 µM; 300,000 compounds, 1.7% hits;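 active = mean replicate activation of at least 50% with a set share of replicates each reaching 50%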
HSF1 inhib: HSF1 inhibition; NIH3T3-HGL HSE-luciferase, MG132-induced, luminescence 8 h; active compounds read low; 300,000 compounds, 0.77% hits; AID 2098; activity change, negative = inhibition, % at 7.5 µM (by protocol);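 active = more than half of replicate wells show activity change below -50%, luminescence cut by over half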;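 also: luciferase reports HSF-1 transcriptional activity via heat shock element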
HSP90 inh: blocks HSP90-mediated luciferase refolding in reticulocyte lysate | Rabbit reticulocyte lysate, luciferase refolding luminescence, 3 h | inhibition, % at 5.6 µM | 290,000 compounds, 0.91% hits | AID 1789;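 active = inhibition above the screen-wide mean plus 3 SD, computed separately per campaign, cut at about 16% in these data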;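 also: inhibitors lower the luminescence because luciferase stays unfolded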
ARNT Alpha ctr-1: AlphaScreen artifact in ARNT/TACC3 counter-screen; 1,200 compounds, 50% hits; AC50, µM (titrated, usually from 68 µM); shares compounds with ARNT TACC3 PPI; His-ARNT PASB-GST AlphaScreen artifact counter-screen, luminescence;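 active = every separate test run was called active for a drop in luminescence, with AC50 within twice the top valid dose, actives reach about 71 µM in these data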
ARNT Alpha ctr-2: produces AlphaScreen artifacts in ARNT-TACC3 counter-screen. shares compounds with ARNT TACC3 PPI. AID 720564. AC50, µM. Dual-tagged His-ARNT PASB-GST AlphaScreen artifact counter-screen. 45 compounds, 70% hits;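 active = luminescence drop, with half-maximal potency fitted within twice the sample's top valid dose, cut at about 70 µM in these data; inactive = the rest, including signal moving the wrong way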
Hits are given with their value; - = inactive; . = not tested or not shown; + = active, no number.

SMILES | HIF act | ARNT TACC3 PPI | HSF1 activator | HSF1 inhib | HSP90 inh | ARNT Alpha ctr-1 | others
CCOC(=O)C1CCN(C(=O)COC(=O)c2ccc([N+](=O)[O-])o2)CC1 | . | 33 | . | . | . | -
O=C(Nc1nnc(C2CC2)o1)c1ccc(S(=O)(=O)N2CCCCC2)cc1 | - | 51 | - | - | - | -
COc1ccc(C(=O)Nc2ccc3c(c2)OC[C@@H](C)N(C(C)=O)C[C@@H](C)[C@H](OC)CN(C)C3=O)cc1 | . | - | . | . | . | .
O=C(CN1CCCCCCC1)N/N=C/c1ccc(F)c(F)c1 | - | 55 | - | - | - | -
O=C(CSC1=NNC(c2ccccn2)S1)Nc1ccccc1 (stereo not drawn) | - | 58 | - | -62 | - | 6.4µM
CS(=O)(=O)Nc1ccc2c(c1)[C@H]1C[C@H](CC(=O)NCc3ccccc3)O[C@@H](CO)[C@H]1O2 | . | - | . | . | . | .
C[C@H](CO)N1C[C@H](C)[C@H](CN(C)C(=O)Nc2ccc(C(F)(F)F)cc2)OCCCC[C@H](C)Oc2ccc(NC(=O)Cc3ccccc3)cc2C1=O | . | - | . | . | . | .
C=C1c2cccc(O)c2C(=O)C2C(=O)[C@]3(O)C(=O)C(C(N)=O)C(=O)[C@@H](N(C)C)[C@@H]3[C@@H](O)[C@H]12 (stereo partly drawn) | . | 54 | . | . | . | -
C[C@H]1CN([C@@H](C)CO)C(=O)Cc2cc(NC(=O)Cc3ccccc3)ccc2O[C@@H]1CN(C)C(=O)Nc1ccc(F)cc1 | . | - | . | . | . | .
C[C@H]1CN([C@@H](C)CO)C(=O)c2cc(C3=CCCCC3)cnc2O[C@@H]1CN(C)C(=O)C1CCOCC1 | . | - | . | . | . | .
O=C(N[C@@H]1CC[C@H](CCn2cc(-c3ccccn3)nn2)O[C@@H]1CO)c1cccnc1 | . | 89 | . | . | . | 34µM
Cc1ccc(N2C(=O)C3CC(c4ccccc4)=C4C5C=CC(C6C(=O)N(c7ccc(C)cc7)C(=O)C56)C4C3C2=O)cc1 (stereo not drawn) | - | - | - | - | - | .
O=c1[nH][nH]c(=O)c2nc(Nc3ccccc3)ncc12 | . | 69 | . | . | . | -
COCCNC(=O)c1c(N)n(-c2ccccc2)c2nc3ccccc3nc12 | - | - | - | - | - | .
CCC(=O)Nc1ccc2c(c1)C(=O)N(C)[C@H]1CC[C@H](CC(=O)NCC3CCCCC3)O[C@@H]1CO2 | . | - | . | . | . | .
CCCN(C(=O)Cc1nc(N)n[nH]1)C1(C(=O)Nc2ccccc2C)CCCCC1 | - | 50 | - | - | - | -
O=C(Cc1ccc(Cl)cc1Cl)OCC(=O)c1ccc[nH]1 | - | - | - | - | - | .
C[C@H](CO)N1C[C@H](C)[C@@H](CN(C)Cc2ccccc2)Oc2ccc(NC(=O)Nc3ccc(F)cc3)cc2C1=O | . | - | . | . | . | .
O=C(Nc1nc(-c2ccccn2)cs1)c1ccc(S(=O)(=O)N2CCOCC2)cc1 | . | . | . | . | . | . | ARNT Alpha ctr-2=6.5
O=C(Nc1ccc2nc(-c3ccccn3)[nH]c2c1)C1CCCCC1 | - | 59 | - | - | - | -
C[C@@H]1CCCCO[C@H](CN(C)Cc2ccncc2)[C@H](C)CN([C@H](C)CO)C(=O)c2cc(NC(=O)Nc3ccc(C(F)(F)F)cc3)ccc2O1 | . | - | . | . | . | .
Cc1cc(-c2ccc(S(=O)(=O)N(C)c3ccc(C)c(C)c3)s2)on1 | - | - | - | - | - | .
C[C@@H]1CN([C@H](C)CO)C(=O)c2cc(NC(=O)CCCCCC(=O)Nc3ccccc3N)ccc2O[C@@H](C)CCCCO[C@@H]1CN(C)C(=O)C1CCCCC1 | . | - | . | . | . | .
C[C@H]1CN([C@@H](C)CO)C(=O)c2cccc(NC(=O)c3ccc(-c4nccs4)cc3)c2O[C@H]1CN(C)S(=O)(=O)c1ccc(Cl)cc1 | . | - | . | . | . | .
C[C@H]1CN([C@@H](C)CO)C(=O)Cc2cc(NS(=O)(=O)c3cccs3)ccc2O[C@@H]1CN(C)C | . | - | . | . | . | .
SMILES | HIF act | ARNT TACC3 PPI | HSF1 activator | HSF1 inhib | HSP90 inh | ARNT Alpha ctr-1 | others
COc1ccc(NC(=O)Nc2cccc3c2O[C@@H](CN(C)S(=O)(=O)c2cccs2)[C@H](C)CN([C@@H](C)CO)C3=O)cc1 | . | - | . | . | . | .
CCCN1C[C@@H](C)[C@@H](OC)CN(C)C(=O)c2cc(NC(=O)COC)ccc2OC[C@@H]1C | . | - | . | . | . | .
COCC(=O)N(C[C@@H]1N[C@H](CO)[C@H]1c1ccc(C2=CCCC2)cc1)C(C)C | . | - | . | . | . | .
CC[C@H](C)/C=C(C)/C=C/C1=CC2=CC(=O)[C@]3(C)OC(=O)[C@@H](C(C)=O)[C@@H]3C2=CO1 | - | - | - | - | - | .
Cc1cc(C)n(S(=O)(=O)c2ccc(Cl)cc2)n1 | - | + | - | - | - | -
Cc1cc(C)c(C(N)=O)c(Nc2cccc3ccccc23)n1 | - | 68 | - | - | - | -
O=c1cc(N/N=C/c2ccccc2)[nH]c(=O)[nH]1 | - | 20 | - | - | . | -
CCOc1ccc(Nc2cc3n(c(=O)n2)CCc2cc(OC)c(OC)cc2-3)cc1 | - | 43 | - | - | - | -
CCC(=O)N(C)C[C@@H]1Oc2cc(C#CC3(O)CCCC3)ccc2S(=O)(=O)N([C@H](C)CO)C[C@H]1C | . | - | . | . | . | .
COc1ccc(S(=O)(=O)N(C)C[C@@H]2OCCCC[C@@H](C)Oc3ccc(NC(=O)NC4CCCCC4)cc3C(=O)N([C@H](C)CO)C[C@@H]2C)cc1 | . | - | . | . | . | .
CCCCOC(=O)c1nc[nH]c1C(=O)OCCCC | - | - | - | - | - | .
CCCCC(=O)NC(c1ccc(N(C)C)cc1)c1ccc2cccnc2c1O (stereo not drawn) | 89 | 60 | - | - | 19 | 11µM
O=C(C[C@H]1C=C[C@@H](NC(=O)Nc2ccccc2)[C@@H](CO)O1)NCc1ccccn1 | . | 35 | . | . | . | -
Cc1ccc(C2=NN(S(C)(=O)=O)C(c3ccc4nccnc4c3)C2)cc1 (stereo not drawn) | - | - | - | - | - | .
O=C(Oc1ccc(Cl)c2cccnc12)c1cccnc1 | - | 69 | - | - | - | 50µM
C[C@H](CO)N1C[C@H](C)[C@H](CN(C)C(=O)Cc2cccnc2)Oc2ncc(/C=C/c3ccccc3)cc2C1=O | . | - | . | . | . | .
Cc1onc(-c2c(Cl)cccc2Cl)c1C(=O)Nc1ccc(N2CCOCC2)cc1 | - | + | - | - | - | -
O=C(Nc1ccc(-c2ccccc2)cc1)c1ccccc1 | - | - | - | - | - | .
CCS(=O)(=O)Nc1ccc2c(c1)C(=O)N(C)[C@@H]1CC[C@@H](CC(=O)Nc3ccccc3)O[C@@H]1CO2 | . | - | . | . | . | .
Cc1ccc2nc(Nc3ccccc3)c(C=O)c(=O)n2c1 | - | - | - | - | - | .
c1ccc(-c2csc(Nc3nc(-c4ccccn4)nnc3-c3ccccc3)n2)cc1 | . | . | . | . | . | 2.2µM
O=C(NCCc1ccc([N+](=O)[O-])cc1)c1ccccc1 | - | - | - | - | - | .
O=C(CSc1nnc(-c2ccccn2)o1)Nc1ccccc1C(F)(F)F | - | 55 | - | - | - | -
Cc1ccc(O)c(N=CC2=C(O)c3ccccc3C2=O)c1 | - | - | - | - | - | .
